# Screen size: about 200,000 compounds; about 810 (0.41%) were called active. No stated cut-off is given here; in the data, active means activation above about 19%; inactive means the rest. Only a selection was taken, and actives are over-represented in it overall.
# Target: Peroxisome proliferator-activated receptor gamma (Homo sapiens) (UniProt P37231)
# Test: enhancers of SRC-1 binding to PPARgamma – biochemical, primary screen (AID 631);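 further: 0% = DMSO and 100% = reference agonist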
# Conditions: PPARgamma-SRC-1 coactivator recruitment biochemical assay; at 8 µM; stronger effect = higher value
# Peroxisome proliferator-activated receptor gamma (Homo sapiens), sequence (P37231 whole entry, looked up): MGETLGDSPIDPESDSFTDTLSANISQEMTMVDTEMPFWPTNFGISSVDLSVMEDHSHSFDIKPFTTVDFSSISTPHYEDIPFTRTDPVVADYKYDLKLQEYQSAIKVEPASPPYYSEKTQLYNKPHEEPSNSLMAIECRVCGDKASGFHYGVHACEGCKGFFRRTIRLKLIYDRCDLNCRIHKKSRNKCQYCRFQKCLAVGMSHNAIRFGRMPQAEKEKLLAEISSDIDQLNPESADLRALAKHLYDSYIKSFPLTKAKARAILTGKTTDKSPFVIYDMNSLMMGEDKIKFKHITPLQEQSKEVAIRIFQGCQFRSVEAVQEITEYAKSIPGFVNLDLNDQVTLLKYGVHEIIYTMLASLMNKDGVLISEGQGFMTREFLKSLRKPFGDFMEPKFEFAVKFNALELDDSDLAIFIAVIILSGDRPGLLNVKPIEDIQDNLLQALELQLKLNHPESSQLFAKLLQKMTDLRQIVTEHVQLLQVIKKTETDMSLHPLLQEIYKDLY
row,Compound,activation
1,CSC1=NP(=S)(SC)N(C)c2nc3n(c21)CCC3 (stereo not given),65.3% (active)
2,OCC#CC[N+]1(CC#Cc2ccccc2)CCCC1,4.2% (inactive)
3,CC(=O)NC(=O)NC(C)Cc1ccccc1 (stereo not given),6.2% (inactive)
4,COc1cccc(-c2nc3ccc(N4CCN(C)CC4)cc3[nH]2)c1,3.8% (inactive)
5,Cc1ccc2c(c1)C1CN(C)CCC1N2C(=O)Cn1nnc(-c2ccccc2F)n1 (stereo not given),3.5% (inactive)
